Screening results as filed in PubChem.
Shiga toxin inh – blocks Shiga toxin action in Vero cells. inhibition, % at 38.7 µM. AID 2315. Vero cells, Shiga toxin protein synthesis inhibition reporter. 290,000 tested, 9.2% active; in the data active = inhibition mostly above about 28%, no sharp cut-off; inactive = mostly below about 43%; also: 0% is about no effect
SARS PLpro yeast – SARS-CoV PLP inhibition in yeast. Potency, µM (top dose mostly 32.9 µM), without a hit: top-dose activity, positive = growth rescue, actives largely listed as activators. AID 485353. 330,000 tested, 0.19% active. S. cerevisiae expressing SARS-CoV PLpro, growth rescue; calls by dose curve; also: potency is read from the fitted curve at half-maximal effect; 0% is about no effect; nearly all actives have a fitted effect of over 55% in size
AMA1 RON2 block – AMA1-RON2 (P. falciparum) interaction inhibition; 360,000 tested, 0.2% active; AlphaScreen AMA1-biotinylated RON2 peptide binding; Potency, µM (series often up to 58.2 µM), inactives show at the top dose activity change, negative = inhibition, most hits filed as inhibitors;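 also: potency is read from the fitted curve at half-maximal effect; 0% = vehicle wells and -100% = peptide control; nearly all actives have a fitted effect of over 45% in size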
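AMA1 (3D7) with his tag at 25 nM final met compounds first, then biotinylated RON2 peptide at 25 nM; detection used donor plus acceptor beads, 10 µg/mL apiece, read by AlphaScreen after 30 min at room temperature.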
AmpC inh no detg – blocks E. coli AmpC beta-lactamase in detergent-free assay | AmpC nitrocefin hydrolysis, absorbance 480 nm, 0.0001% Triton | Potency, µM (highest dose often 57.1 µM), for the others: at the top dose activity change, negative = inhibition, actives largely listed as inhibitors | 330,000 tested, 0.52% active | AID 485341;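 also: potency is read from the fitted curve at half-maximal effect; plate controls were no compound for no effect and no enzyme for full effect; nearly all actives have a fitted effect of over 20% in size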
Target sequence (P00811 whole entry, looked up): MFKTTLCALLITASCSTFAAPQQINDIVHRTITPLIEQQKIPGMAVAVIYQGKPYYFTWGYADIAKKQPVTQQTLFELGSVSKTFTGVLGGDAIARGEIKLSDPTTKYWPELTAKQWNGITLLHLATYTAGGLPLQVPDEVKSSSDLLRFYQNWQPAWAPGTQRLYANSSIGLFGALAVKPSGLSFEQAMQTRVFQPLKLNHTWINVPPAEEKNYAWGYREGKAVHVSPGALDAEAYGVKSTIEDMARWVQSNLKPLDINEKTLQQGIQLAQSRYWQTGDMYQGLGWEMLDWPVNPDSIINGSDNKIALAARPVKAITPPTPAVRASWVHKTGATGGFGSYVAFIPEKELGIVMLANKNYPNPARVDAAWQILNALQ
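20 mM phosphate pH 7.0 + 0.01% (detergent screen) or 0.0001% Triton X-100; 5.3 nM AmpC reagent; cpd preinc 15 min RT; nitrocefin (800 uM stock) to start; A480 q20 s × 4 min; Activity was normalised to no-enzyme and no-compound control wells.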
CHX counter – counter-screen for Shiga toxin inhibitors: cycloheximide protein synthesis inhibition. cell reporter, cycloheximide protein synthesis inhibition counterscreen. max response, %. 300,000 tested, 12% active. AID 2314; in the data active = max response mostly above about 13%, no sharp cut-off; inactive = mostly below about 14%; also: read at 38.3 µM for the half of the compounds with a filed dose; 0% is about no effect
AmpC inh detg – inhibitors of E. coli AmpC beta-lactamase with detergent; AmpC hydrolysis of nitrocefin, absorbance 480 nm, 0.01% Triton; Potency, µM (top dose mostly 114 µM), for inactives: top-dose activity change, negative = inhibition, actives largely listed as inhibitors; 370,000 tested, 0.041% active;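 also: potency is read from the fitted curve at half-maximal effect; 0% = no-compound wells and -100% = no-enzyme wells; nearly all actives have a fitted effect of over 25% in size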
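20 mM phosphate pH 7.0 + 0.01% (detergent screen) or 0.0001% Triton X-100; 5.3 nM AmpC reagent; cpd preinc 15 min RT; nitrocefin (800 uM stock) to start; A480 q20 s × 4 min; Activity was normalised to no-enzyme and no-compound control wells.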
Numbers without * were called inactive; ? = inconclusive; / = no result shown; [ ] = another dose, or the depositor's remark. Shown is part of a subset that was picked to be rich in hits. Unless noted, calls follow the shape of the dose curve; as a rule, active = well fitted curve in the direction sought with a large enough effect; inconclusive = small, poorly fitted or top-dose-only effect, or another doubt; inactive = no such curve, though single readings can be large; an effect the other way counts as inactive or inconclusive.

SMILES	Shiga toxin inh	SARS PLpro yeast	AMA1 RON2 block	AmpC inh no detg	CHX counter	AmpC inh detg
CCc1ccc(NC(=O)CSc2ccc(-c3ccccn3)nn2)cc1	3	6%	?	7%	7	2%
Nc1ccc(-c2cc(N)n(-c3ccccc3)n2)cc1	10	-4%	-8%	13%	8	5%
O=C1CCC(c2ccccc2)(c2ccccc2)CC1	-3	1%	8%	2%	6	-5%
O=C(COC(=O)Cc1ccccc1[N+](=O)[O-])NCC1CCCCC1	6	-6%	-5%	6%	10	3%
COCCc1nc2ccc(C(=O)N3CCCCC3COC)cc2o1 (configuration not stated)	24	4%	-3%	-7%	-1	-10%
Cc1cccc(NC(=S)N/N=C/c2c[nH]c3ccccc23)c1	40*	-89%	82%[11.6 µM]	16µM*	14*	-7%
COc1ccc(-c2nc(SC)n(C(=O)c3ccco3)n2)cc1	59*	?	9%	-2%	33*	-1%
Cc1ccc(-c2nc3ncccn3c2Nc2ccc3c(c2)OCCO3)o1	70*	0%	27%	-16%	27*	0%
COc1cccc(C(=O)Nc2cccc(-c3cn4ccsc4n3)c2)c1OC	/	/	/	/	/	23%
O=[N+]([O-])c1ccc(Cl)c(NC(=S)N2CCCC2)c1	50*	17%	-11%	10%	33*	-1%
CCOC(=O)C1C(=O)NC(N2CCOCC2)=NC1C(C)C (configuration not stated)	32	-1%	3%	-4%	0	-7%
O=C(Nc1ccccn1)C1CCN(C(=O)c2ccc(Cl)cc2)CC1	/	/	8%	/	/	/
CCC(=O)N1N=C(c2cccs2)CC1c1ccc(C)cc1 (configuration not stated)	-6	-2%	-5%	-9%	10	-4%
CC1CCc2nn(CC(=O)NCCN3CCOCC3)cc2C1 (configuration not stated)	31	2%	-1%	11µM*	-3	0%
COC(=O)c1ccc2c(c1)C(=O)/C(=C/c1ccc(O)cc1)O2	65*	-2%	6%	?	20	-13%
O=C(CSc1ncn(-c2ccccc2)n1)Nc1nc2c(s1)CCCC2	23	-13%	-19%	-30%	11	-1%
CC(C)(C)P(=O)(c1ccncc1)N1CCCC1 (configuration not stated)	-6	-2%	2%	-8%	-3	?
COc1ccc([C@H]2CC(=O)c3c(O)cc(O)cc3O2)cc1O	57	0%	-12%	-42%	23*	-3%
O=C(CN(Cc1ccccc1)C(=O)c1cccc([N+](=O)[O-])c1)Nc1c(Cl)cc(Cl)cc1Cl	-2	13%	-6%	-57%	-5	-7%
COc1ccc(-c2nc(-c3ccncc3)no2)cc1OC	79*	-2%	-9%	-11%	48*	-8%
O=C1OCc2ccc(NC(=O)c3ccccc3C(=O)O)cc21	58*	-2%	-6%	-20%	34*	4%
Cc1ccccc1OCC(=O)OCC(=O)c1ccc(OCc2ccccc2)cc1	81*	12%	23%	-11%	59*	7%
Cc1ccc(N2CC(C(=O)OCc3ccc([N+](=O)[O-])cc3)CC2=O)cc1 (configuration not stated)	6	-14%	-6%	45%	5	4%
O=C(Nc1ccccc1)Nc1ccccc1Br	117*	-2%	-7%	-3%[11.4 µM]	68*	?
CCc1nnc(NC(=O)c2ccc(OC)cc2)s1	93*	2%	21%	-22%	28*	5%
SMILES	Shiga toxin inh	SARS PLpro yeast	AMA1 RON2 block	AmpC inh no detg	CHX counter	AmpC inh detg
CC(C)c1ccc(/C=C/C(=O)NC(=S)Nc2ccc(CN3CCOCC3)cc2)cc1	12	-6%	39%	46%	15*	1%
CCCc1ccc(C(=O)N2CCN(c3ccccc3OCC)CC2)cc1	-1	-4%	-1%	88%	1	4%
CC(C)OC(=O)CN1C(=O)C(C)(C)Oc2ccc(C(=O)NC(C)(C)C)cc21	8	0%	-3%	14%	-2	-3%
CN(C(=O)CSc1ncnc2scc(-c3ccccc3)c12)C1CCS(=O)(=O)C1 (configuration not stated)	-15	1%	15%	41%	-2	2%
COC(=O)c1ccc(COC(=O)c2cc3ccccc3oc2=O)cc1	24	7%	12%	-22%	11*	-8%
O=C(CCSc1ccccc1)N1CCOCC1	80*	-5%	-8%	-17%	35*	?
Cc1cc(C(=O)N/N=C/c2cccnc2)cs1	19	4%	-3%	-10%	14	?
COc1ccc(C2C(=O)NN=C2C)cc1 (configuration not stated)	/	/	3%	/	/	/
COCC(=O)n1nc(-c2ccc(C)cc2)nc1NCc1ccc(F)cc1	86*	-1%	-17%	-13%	12*	?
CC(C)(C)c1cc(/C=C2\NC(=O)NC2=O)cc(C(C)(C)C)c1O	30	0%	-1%	-21%	25*	?
COc1ccc(/C=N/NC(=O)c2ccc(O)cc2O)cc1CSc1ccccn1	64*	8%	6%	-21%	40*	-12%
Oc1[nH]c2ccccc2c1N=Nc1cccc(Cl)c1	34*	-1%	6%	?	28*	4%
Cc1ccc(C(=O)OCc2cn3ccccc3n2)cc1	15	-8%	1%	-11%	15*	-5%
Cc1nc2c(s1)sc1ccccc12	86	2%	-3%	-4%	19*	?
CCCCOc1ccc(C2CCC(C(C)=O)C(C)C2)cc1 (configuration not stated)	62*	-5%	-7%	-7%	51*	0%
CNC(=O)c1ccc(-c2nc(-c3ccccc3)cs2)cc1	43*	-2%	-2%	4%	32*	-1%
CCOc1ccc(NC(=O)CSc2ncn[nH]2)cc1	11	-9%	9%	-10%	18*	0%
CN(C)C(=O)C(=O)c1cccn1-c1ccccc1C#N	19	6%	-4%	-7%	-3	-1%
COc1ccc(/C=C/C(=O)Oc2ccc(C=O)cc2OC)cc1	/	/	-26%	/	/	/
CN1c2ccsc2C(O)=C(C(=S)Nc2ccc(F)c(Cl)c2)S1(=O)=O	51	-27%	22%	-39%	15*	1%
Cc1ccc(NC(=O)CCCc2ccccc2)c([N+](=O)[O-])c1	35*	-2%	?	-13%	32*	-9%
Cc1cc(C)n(CCC(=O)N/N=C/c2cccc([N+](=O)[O-])c2)n1	-3	1%	3%	-3%	1	-4%
O=C(COC(=O)c1ccccc1Cl)NCc1ccco1	/	2%	-2%[11.6 µM]	-21%	/	/
Cc1ccc(NC(=O)c2ccc3c(c2)CCN3S(C)(=O)=O)cc1C	31*	-11%	16%	-13%	29*	-19%
O=C1C(Cl)=C(NC(=O)c2ccccc2)C(=O)C(Cl)=C1NC(=O)c1ccccc1	60	-11%	-9%	-53%	18*	?
COc1ccc2[nH]c(C(=O)O)c(CCN3C(=O)c4ccc(C(=O)O)cc4C3=O)c2c1	24	0%	-5%	-6%	17*	3%
